# In all, about 33,000 sequences were measured (“E-score (-0.5 to 0.5)”: median about -0.041, highest 2% from about 0.37 on). Shown is part of a subset that was picked to be rich in the highest values.
# Molecular target: T1, Ecm22 (UniProt Q05958)
# T1 sequence: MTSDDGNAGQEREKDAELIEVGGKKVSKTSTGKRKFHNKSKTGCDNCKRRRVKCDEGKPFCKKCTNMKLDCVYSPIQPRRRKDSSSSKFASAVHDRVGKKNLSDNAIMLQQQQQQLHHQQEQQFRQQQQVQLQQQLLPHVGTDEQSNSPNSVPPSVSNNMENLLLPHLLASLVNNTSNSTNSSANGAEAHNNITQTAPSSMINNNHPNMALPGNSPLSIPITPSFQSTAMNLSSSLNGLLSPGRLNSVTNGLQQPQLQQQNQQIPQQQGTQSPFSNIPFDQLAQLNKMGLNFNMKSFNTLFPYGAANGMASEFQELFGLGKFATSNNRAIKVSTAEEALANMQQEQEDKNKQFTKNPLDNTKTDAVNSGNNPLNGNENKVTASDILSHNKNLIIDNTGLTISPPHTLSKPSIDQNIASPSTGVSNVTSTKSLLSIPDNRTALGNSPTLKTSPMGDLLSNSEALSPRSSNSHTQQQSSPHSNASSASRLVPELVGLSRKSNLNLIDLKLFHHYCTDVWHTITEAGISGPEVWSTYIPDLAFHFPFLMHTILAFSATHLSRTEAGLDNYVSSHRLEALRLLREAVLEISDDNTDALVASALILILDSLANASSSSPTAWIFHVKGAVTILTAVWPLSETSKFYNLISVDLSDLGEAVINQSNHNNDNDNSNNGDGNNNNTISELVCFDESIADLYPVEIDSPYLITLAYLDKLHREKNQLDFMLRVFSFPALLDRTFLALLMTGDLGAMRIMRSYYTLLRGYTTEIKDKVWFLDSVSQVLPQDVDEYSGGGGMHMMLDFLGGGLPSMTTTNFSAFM
# Assay: PBM E-score (8-mer binding enrichment) (E-score (-0.5 to 0.5)); higher = stronger / more preferred TF binding
# Conditions: protein concentration: 200 nM; construct: GST-full length
# Experimental: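 Universal 'all 10-mer' protein binding microarrays (Agilent AMADID 015681) probed with GST-tagged S. cerevisiae TFs (full-length or DBD) made by in vitro transcription/translation (PURExpress), about 100-200 nM. Bound TF was detected with fluorescent anti-GST. Each ungapped 8-mer (which stands for itself and its reverse complement) is scored by the PBM enrichment score (E-score), a modified Wilcoxon-Mann-Whitney statistic from -0.5 to +0.5, computed with the Universal PBM Analysis Suite. Scale: above 0.35 generally sequence-specific binding.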
row,Sequence,PBM E-score
1,ATACGTGA,0.171
2,AAACGTAT,0.319
3,AATCTCGA,0.0888
4,CGTACACG,0.382
5,GGTACCAC,-0.137
6,CCACGAGA,-0.117
7,CCACCAAA,-0.13
8,ACGTTAAA,0.213
9,CCGAACGA,0.357
10,CGCTACGC,0.138
11,CCAACGAA,0.0596
12,TACGGACA,0.258
13,CTGAACCC,0.0346
14,TACGAGTA,0.467
15,GGTTCCCA,-0.173
16,ATACGGCC,0.388
17,AACTGCAA,-0.138
18,AACGATGT,0.396
19,ACGACCGA,0.394
20,CTCCGCGC,-0.0267
21,ACTCCAAC,-0.175
22,CAGCCTCA,-0.00094

row,Sequence,PBM E-score
1,CGGTCGTA,0.464
2,ATACGAGG,0.488
3,ATTCGTAG,0.325
4,AGCGGTGC,0.0264
5,CCGTACAC,0.33
6,AAGATACA,-0.046
7,CAGCAATG,-0.198
8,GTACGGCA,0.395
9,AACGATAT,0.408
10,ACTCCATA,-0.195
11,AGTTAAGC,0.0271
12,ACAGAGCG,0.00751
13,CTTGGACC,-0.134
14,CGTTCGGA,0.274
15,CGTATACG,0.489
16,CGTATATC,0.439
17,TTAACGAA,0.411
18,GTTGACCA,-0.16
19,ATGATACC,0.146
20,CAGTTCCA,-0.0209
21,ACAAACGG,0.226
22,AAAGCCTG,-0.228

row,Sequence,PBM E-score
1,ATACGGAA,0.374
2,ACAACCGA,0.26
3,ACGCCACC,-0.0558
4,GGGGGTTA,-0.298
5,AGAACGAG,0.45
6,ACGTCGTA,0.464
7,CAGGGCAG,-0.104
8,CCCTGATA,-0.194
9,CCGAACCG,0.12
10,CCGTTAGA,0.0314
11,ACTGGAAA,-0.0956
12,ATATCAAC,-0.103
13,ACCGATTG,0.115
14,GCAGTAAA,-0.0139
15,AACGTTCA,0.0914
16,AGGCTCAG,-0.211
17,CGTGCGTA,0.233
18,GCGTAACA,0.00254
19,GCGAACGC,0.138
20,CGTACGTC,0.356
21,ATTTCGTG,0.0706
22,ATTCGTTA,0.309

row,Sequence,PBM E-score
1,CACGACCG,0.0498
2,AGTACAAA,0.0199
3,CCTCTAAA,-0.193
4,CGGTCTGC,0.0314
5,ATATCGTA,0.413
6,GTACGGGA,0.419
7,TAATACTA,0.114
8,AGTACCAT,0.0273
9,CAGGAACG,0.463
10,GGTACGAA,0.486
11,AGTACCTA,-0.104
12,ACGGATAA,0.159
13,CAGGGCAA,-0.227
14,CTCGCATA,0.376
15,CAGCGAGA,0.0257
16,CGTAGCGC,0.273
17,TTCTTAAA,-0.107
18,GCACGATA,0.0343
19,ACCCCGAC,-0.0233
20,AAGCGAAT,0.277
21,CCATTAGC,-0.0326
